Results taken from paper PMC11006913.

How the values were obtained:
Test in all cases: PBM; 200 nM protein, PBS
Details in all cases: dsDNA, one strand shown
VAX1 [1] = molecular target: VAX1 (Homo sapiens, UniProt Q5SQQ9 86-172)
VAX1 [2] = molecular target: VAX1 (Homo sapiens, UniProt Q5SQQ9 86-172, T142I)
VAX1 [3] = molecular target: VAX1 (Homo sapiens, UniProt Q5SQQ9 86-172, K157R)
Chain of VAX1 (Homo sapiens, UniProt Q5SQQ9 86-172, K157R) (Q5SQQ9 86-172 K157R): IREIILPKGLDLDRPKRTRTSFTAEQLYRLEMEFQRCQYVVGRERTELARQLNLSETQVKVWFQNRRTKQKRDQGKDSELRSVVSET

Chain of VAX1 (Homo sapiens, UniProt Q5SQQ9 86-172) (Q5SQQ9 86-172): as the sequence (Q5SQQ9 86-172 K157R) above, with R72K counted along it
Chain of VAX1 (Homo sapiens, UniProt Q5SQQ9 86-172, T142I) (Q5SQQ9 86-172 T142I): as the sequence (Q5SQQ9 86-172 K157R) above, with T57I, R72K counted along it

| Sequence | binding signal (VAX1 [1]) | binding signal (VAX1 [2]) | binding signal (VAX1 [3]) |
| --- | --- | --- | --- |
| ATATTACC | 11.5 upbm affinity estimate (log intensity, higher = more binding, comparable within an allelic series) | 11.2 upbm affinity estimate (log intensity, higher = more binding, comparable within an allelic series) | 11.4 upbm affinity estimate (log intensity, higher = more binding, comparable within an allelic series) |
| CTCCGTGC | 6.97 upbm affinity estimate (log intensity, higher = more binding, comparable within an allelic series) | 7.18 upbm affinity estimate (log intensity, higher = more binding, comparable within an allelic series) | 6.81 upbm affinity estimate (log intensity, higher = more binding, comparable within an allelic series) |
| GATTTAGA | 9.33 upbm affinity estimate (log intensity, higher = more binding, comparable within an allelic series) | 9.17 upbm affinity estimate (log intensity, higher = more binding, comparable within an allelic series) | 9.1 upbm affinity estimate (log intensity, higher = more binding, comparable within an allelic series) |
| GTCGAGCA | 7.29 upbm affinity estimate (log intensity, higher = more binding, comparable within an allelic series) | 7.31 upbm affinity estimate (log intensity, higher = more binding, comparable within an allelic series) | 7.41 upbm affinity estimate (log intensity, higher = more binding, comparable within an allelic series) |
| CGTCATGA | 8.84 upbm affinity estimate (log intensity, higher = more binding, comparable within an allelic series) | 8.58 upbm affinity estimate (log intensity, higher = more binding, comparable within an allelic series) | 8.62 upbm affinity estimate (log intensity, higher = more binding, comparable within an allelic series) |
| TATAAAGA | 9.93 upbm affinity estimate (log intensity, higher = more binding, comparable within an allelic series) | 9.32 upbm affinity estimate (log intensity, higher = more binding, comparable within an allelic series) | 9.28 upbm affinity estimate (log intensity, higher = more binding, comparable within an allelic series) |
| AATATTGG | 9.86 upbm affinity estimate (log intensity, higher = more binding, comparable within an allelic series) | 9.41 upbm affinity estimate (log intensity, higher = more binding, comparable within an allelic series) | 9.62 upbm affinity estimate (log intensity, higher = more binding, comparable within an allelic series) |
| ACAATAAT | 11.2 upbm affinity estimate (log intensity, higher = more binding, comparable within an allelic series) | 11 upbm affinity estimate (log intensity, higher = more binding, comparable within an allelic series) | 10.9 upbm affinity estimate (log intensity, higher = more binding, comparable within an allelic series) |
| AGCCTCCG | 6.91 upbm affinity estimate (log intensity, higher = more binding, comparable within an allelic series) | 7 upbm affinity estimate (log intensity, higher = more binding, comparable within an allelic series) | 6.91 upbm affinity estimate (log intensity, higher = more binding, comparable within an allelic series) |
| ATAACGTG | 9.01 upbm affinity estimate (log intensity, higher = more binding, comparable within an allelic series) | 8.66 upbm affinity estimate (log intensity, higher = more binding, comparable within an allelic series) | 8.79 upbm affinity estimate (log intensity, higher = more binding, comparable within an allelic series) |
| AAATTAGC | 11.9 upbm affinity estimate (log intensity, higher = more binding, comparable within an allelic series) | 11.5 upbm affinity estimate (log intensity, higher = more binding, comparable within an allelic series) | 11.6 upbm affinity estimate (log intensity, higher = more binding, comparable within an allelic series) |
| ATTTCTAG | 9.13 upbm affinity estimate (log intensity, higher = more binding, comparable within an allelic series) | 8.86 upbm affinity estimate (log intensity, higher = more binding, comparable within an allelic series) | – |
| GGTCTCCA | 7.04 upbm affinity estimate (log intensity, higher = more binding, comparable within an allelic series) | 7.37 upbm affinity estimate (log intensity, higher = more binding, comparable within an allelic series) | 7.2 upbm affinity estimate (log intensity, higher = more binding, comparable within an allelic series) |
| CAGCGCAC | 7.28 upbm affinity estimate (log intensity, higher = more binding, comparable within an allelic series) | 7.22 upbm affinity estimate (log intensity, higher = more binding, comparable within an allelic series) | 7.26 upbm affinity estimate (log intensity, higher = more binding, comparable within an allelic series) |
| ATATGTCC | 9.38 upbm affinity estimate (log intensity, higher = more binding, comparable within an allelic series) | 8.89 upbm affinity estimate (log intensity, higher = more binding, comparable within an allelic series) | 9.07 upbm affinity estimate (log intensity, higher = more binding, comparable within an allelic series) |
| CTTCATCA | 9.74 upbm affinity estimate (log intensity, higher = more binding, comparable within an allelic series) | 9.33 upbm affinity estimate (log intensity, higher = more binding, comparable within an allelic series) | 9.51 upbm affinity estimate (log intensity, higher = more binding, comparable within an allelic series) |
| CCTGCAGA | 7.26 upbm affinity estimate (log intensity, higher = more binding, comparable within an allelic series) | 7.33 upbm affinity estimate (log intensity, higher = more binding, comparable within an allelic series) | 7.23 upbm affinity estimate (log intensity, higher = more binding, comparable within an allelic series) |
| CAGCCGTA | 7.32 upbm affinity estimate (log intensity, higher = more binding, comparable within an allelic series) | 7.28 upbm affinity estimate (log intensity, higher = more binding, comparable within an allelic series) | 7.24 upbm affinity estimate (log intensity, higher = more binding, comparable within an allelic series) |
| CCAATCTA | 9.3 upbm affinity estimate (log intensity, higher = more binding, comparable within an allelic series) | 8.82 upbm affinity estimate (log intensity, higher = more binding, comparable within an allelic series) | 9.11 upbm affinity estimate (log intensity, higher = more binding, comparable within an allelic series) |
| ATATCGAA | 8.69 upbm affinity estimate (log intensity, higher = more binding, comparable within an allelic series) | 8.53 upbm affinity estimate (log intensity, higher = more binding, comparable within an allelic series) | – |
| AATTGACG | 10.6 upbm affinity estimate (log intensity, higher = more binding, comparable within an allelic series) | 10.1 upbm affinity estimate (log intensity, higher = more binding, comparable within an allelic series) | 10.2 upbm affinity estimate (log intensity, higher = more binding, comparable within an allelic series) |
| ACCCTCGC | 7.12 upbm affinity estimate (log intensity, higher = more binding, comparable within an allelic series) | 7.19 upbm affinity estimate (log intensity, higher = more binding, comparable within an allelic series) | 7.13 upbm affinity estimate (log intensity, higher = more binding, comparable within an allelic series) |
| CGACTCCG | 6.81 upbm affinity estimate (log intensity, higher = more binding, comparable within an allelic series) | 7.11 upbm affinity estimate (log intensity, higher = more binding, comparable within an allelic series) | 7.09 upbm affinity estimate (log intensity, higher = more binding, comparable within an allelic series) |
| AAGTAAAT | 10.5 upbm affinity estimate (log intensity, higher = more binding, comparable within an allelic series) | 10.2 upbm affinity estimate (log intensity, higher = more binding, comparable within an allelic series) | 10.2 upbm affinity estimate (log intensity, higher = more binding, comparable within an allelic series) |
| CAATCTAG | 9.1 upbm affinity estimate (log intensity, higher = more binding, comparable within an allelic series) | 8.87 upbm affinity estimate (log intensity, higher = more binding, comparable within an allelic series) | 8.9 upbm affinity estimate (log intensity, higher = more binding, comparable within an allelic series) |
| CGACCCAG | 7.38 upbm affinity estimate (log intensity, higher = more binding, comparable within an allelic series) | 7.45 upbm affinity estimate (log intensity, higher = more binding, comparable within an allelic series) | 7.3 upbm affinity estimate (log intensity, higher = more binding, comparable within an allelic series) |
| GCGGAGAC | 7.14 upbm affinity estimate (log intensity, higher = more binding, comparable within an allelic series) | 7.32 upbm affinity estimate (log intensity, higher = more binding, comparable within an allelic series) | 7.29 upbm affinity estimate (log intensity, higher = more binding, comparable within an allelic series) |
